Source: PubChem
Shown are actives, neighbours in structure and some others; about 11% of the full set was active somewhere.
NIH3T3 tox = cytotoxic compounds in NIH 3T3 cells | NIH 3T3 viability, CellTiter-Glo ATP luminescence, 48-72 h | Potency, µM (doses to about 96.7 µM), most hits filed as inhibitors | 94,000 compounds, 4.3% hits | AID 1345082; further: nearly all actives have a fitted effect of over 55% in size
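Viability of NIH 3T3 cells after 48 or 72 hr compound treatment at 37 °C was assessed by CellTiter-Glo, with luminescence imaged following a 10 min room-temperature step.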
FLuc inh-1 = blocks purified firefly luciferase enzyme activity; Potency, µM (series often up to 115 µM), hits mostly inhibitors; AID 1347043; 76,000 compounds, 2.5% hits; purified P. pyralis luciferase, luminescence, biochemical; P08659; further: nearly all actives have a fitted effect of over 65% in size
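Purified 10nM P. pyralis luciferase with 10uM D-luciferin and 10uM ATP in 50mM Tris acetate pH 7.5, 10mM Mg acetate, 0.01% Tween-20, 0.05% BSA. qHTS titration; luminescence read by CCD imager.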
HEK cytotox = HEK 293 cell cytotoxicity | Potency, µM (doses to about 115 µM), hits mostly inhibitors | 94,000 compounds, 6.6% hits | AID 1345083 | HEK 293 viability, ATP luminescence (CellTiter-Glo), 48-72 h; further: nearly all actives have a fitted effect of over 60% in size
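qHTS cytotoxicity; HEK 293, 250 cells/well; compound pinned; 48 or 72 hr, 37 degree Celsius, 5% CO2, 95% humidity; CellTiter-Glo, 10 min RT; luminescence (ATP).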
NPR1 antag = blocks ANP-stimulated signaling of human Npr1 receptor; 76,000 compounds, 1.6% hits; AID 1347048; Potency, µM (series often up to 46.3 µM), actives largely listed as inhibitors; P16066; HEK293 hNpr1 GloSensor cGMP, ANP-stimulated luminescence; calls by dose curve; further: nearly all actives have a fitted effect of over 60% in size
Target sequence (P16066 whole entry, looked up): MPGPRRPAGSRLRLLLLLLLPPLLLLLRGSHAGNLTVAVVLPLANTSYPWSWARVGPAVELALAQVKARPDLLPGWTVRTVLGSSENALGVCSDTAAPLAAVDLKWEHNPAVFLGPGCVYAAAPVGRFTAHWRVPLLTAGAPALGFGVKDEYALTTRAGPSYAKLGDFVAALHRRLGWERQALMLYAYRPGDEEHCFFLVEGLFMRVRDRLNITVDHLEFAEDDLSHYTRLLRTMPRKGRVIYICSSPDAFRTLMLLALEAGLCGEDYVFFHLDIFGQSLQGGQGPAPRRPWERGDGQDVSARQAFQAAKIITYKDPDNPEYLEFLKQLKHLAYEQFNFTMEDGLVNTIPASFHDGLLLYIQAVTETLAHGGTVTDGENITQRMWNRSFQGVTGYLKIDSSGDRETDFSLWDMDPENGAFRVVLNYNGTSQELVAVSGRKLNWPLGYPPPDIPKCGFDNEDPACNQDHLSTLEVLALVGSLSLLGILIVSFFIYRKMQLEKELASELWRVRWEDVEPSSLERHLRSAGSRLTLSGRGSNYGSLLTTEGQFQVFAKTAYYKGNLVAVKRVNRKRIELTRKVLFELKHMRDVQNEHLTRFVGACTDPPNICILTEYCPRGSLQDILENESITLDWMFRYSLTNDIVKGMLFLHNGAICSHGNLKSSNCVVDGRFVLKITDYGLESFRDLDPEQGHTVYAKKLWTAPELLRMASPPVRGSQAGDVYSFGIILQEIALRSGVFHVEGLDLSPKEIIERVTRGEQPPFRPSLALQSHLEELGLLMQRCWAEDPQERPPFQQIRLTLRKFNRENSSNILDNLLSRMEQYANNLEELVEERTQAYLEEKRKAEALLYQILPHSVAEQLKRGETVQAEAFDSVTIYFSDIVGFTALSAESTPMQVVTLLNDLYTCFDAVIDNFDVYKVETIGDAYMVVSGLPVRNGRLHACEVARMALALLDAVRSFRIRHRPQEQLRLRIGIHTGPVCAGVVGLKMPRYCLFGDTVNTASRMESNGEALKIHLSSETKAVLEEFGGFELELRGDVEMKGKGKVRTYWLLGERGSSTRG
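Compound pre-incubated 30 min at room temperature on GloSensor-loaded HEK293 cells stably carrying hNpr1 and the pGS-40F cGMP biosensor. Stimulation uses hNppA at 0.1 nM final; luminescence is taken at baseline and 20 min post-agonist.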
FLuc SDR -ATP = firefly luciferase binding stabilization, ATP absent. Purified FLuc-C-HiBiT, Nano-Glo HiBiT luminescence, no ATP. Potency, µM (series often up to 32.7 µM), hits mostly activators. shares compounds with FLuc inh-1. 1,300 compounds, 7.8% hits; further: nearly all actives have a fitted effect of over 55% in size
FLuc SDR ATP = binders stabilizing firefly luciferase, plus ATP | Potency, µM (series often up to 32.7 µM), hits mostly activators | 1,300 compounds, 8.7% hits | purified FLuc-C-HiBiT + ATP, HiBiT complementation luminescence | shares compounds with FLuc inh-1 | AID 1963319;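 further: signal reports ligand binding via conformational change of the enzyme rather than luciferase catalysis; nearly all actives have a fitted effect of over 55% in size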
FLuc inh-2 = firefly luciferase enzyme inhibition. shares compounds with FLuc inh-1. purified FLuc-C-HiBiT enzyme, luciferin luminescence. Potency, µM (series often up to 32.7 µM), actives largely listed as inhibitors. 1,300 compounds, 42% hits; further: nearly all actives have a fitted effect of over 70% in size
Hits are given with their value. Unless noted, the call rests on the fitted dose curve; in most records, active means well fitted curve in the direction sought with a large enough effect; inconclusive means small, poorly fitted or top-dose-only effect, or another doubt; inactive means no such curve, though single readings can be large; an effect the other way counts as inactive or inconclusive.

How did Cc1ccc(-c2[nH]ncc2CN2C[C@@H](Oc3ccccc3)C[C@@H]2C(=O)N2CCOCC2)cc1 do in these assays?
NIH3T3 tox: inactive; FLuc inh-1: inactive; HEK cytotox: inactive; NPR1 antag: inactive

How did CC1CCC(NC(=O)c2noc(-c3ccccc3F)n2)CC1 (centres undefined) do in these assays?
NIH3T3 tox: inactive; FLuc inh-1: 8.91µM; HEK cytotox: inactive; NPR1 antag: inactive; FLuc SDR -ATP: inactive; FLuc SDR ATP: inactive; FLuc inh-2: inconclusive

How did CCCCn1c(=O)c(C(=O)N2CCN(C(=O)c3ccccc3OC)CC2)nc2cccnc21 do in these assays?
NIH3T3 tox: inactive; HEK cytotox: inactive

Results for CCCNC(=O)Cn1c(C)ccc(NC(=O)Nc2ccc(OC)cc2)c1=O ?
NIH3T3 tox: inconclusive; FLuc inh-1: 4µM; HEK cytotox: inactive; NPR1 antag: inactive; FLuc SDR -ATP: inconclusive; FLuc SDR ATP: inconclusive; FLuc inh-2: 6.2µM

How did Cc1ccc(NC(=O)c2ncoc2-c2ccco2)cc1Cl do in these assays?
FLuc SDR -ATP: inactive; FLuc SDR ATP: inactive; FLuc inh-2: inconclusive

Results for COc1ccc(CN2CCNc3cc(-c4ccccc4)ncc3C2)cn1 ?
NIH3T3 tox: inconclusive; FLuc inh-1: 14.1µM; HEK cytotox: inconclusive; NPR1 antag: inactive; FLuc SDR -ATP: inactive; FLuc SDR ATP: inactive; FLuc inh-2: inconclusive

How did O=C(c1ccc2c(c1)OCO2)N1CCCN(c2cc(-c3ccc(Cl)cc3)[nH]n2)CC1 do in these assays?
NIH3T3 tox: inconclusive; FLuc inh-1: inactive; HEK cytotox: inconclusive; NPR1 antag: inactive

How did CSc1ccc(-c2ccc3c(c2)C(=O)N2CC[C@H](NC(=O)c4cccs4)[C@H]2C(=O)N3)cc1 do in these assays?
NIH3T3 tox: inactive; FLuc inh-1: 6.3µM; HEK cytotox: inactive; NPR1 antag: inactive; FLuc SDR -ATP: inactive; FLuc SDR ATP: inactive; FLuc inh-2: inconclusive

How did Cc1ccc(-c2c(C(=O)NC3CCCCC3)nc3sccn23)cc1 do in these assays?
NIH3T3 tox: inactive; HEK cytotox: inconclusive

What do the screens show for `O=C1c2cnc(-c3ccsc3)nc2OCCN1c1ccccc1`?
NIH3T3 tox: inconclusive; FLuc inh-1: 7.08µM; HEK cytotox: inconclusive; NPR1 antag: inactive; FLuc SDR -ATP: inconclusive; FLuc SDR ATP: inconclusive; FLuc inh-2: inconclusive

What do the screens show for `COCCCn1c(=O)c(C(=O)N2CCC(Cc3ccccc3)CC2)nc2cccnc21`?
NIH3T3 tox: inactive; HEK cytotox: inconclusive

Results for COc1cccc(-c2noc(Nc3ccc4c(c3)OCO4)n2)c1 ?
NIH3T3 tox: inconclusive; FLuc inh-1: 2µM; HEK cytotox: inconclusive; NPR1 antag: inconclusive; FLuc SDR -ATP: inactive; FLuc SDR ATP: inconclusive; FLuc inh-2: 6.2µM

How did c1coc(-c2nc3nccc(-c4ccc5c(c4)OCCCO5)n3n2)c1 do in these assays?
NIH3T3 tox: inconclusive; FLuc inh-1: 1.26µM; HEK cytotox: inconclusive; NPR1 antag: inconclusive; FLuc SDR -ATP: inconclusive; FLuc SDR ATP: inconclusive; FLuc inh-2: 1.76µM

How did CN1C(=O)C(CC(=O)NCC2CCN(Cc3ccc(F)cc3)CC2)=C2CCCCC21 (centres undefined) do in these assays?
NIH3T3 tox: inactive; FLuc inh-1: inactive; HEK cytotox: inactive; NPR1 antag: inactive

Results for CCN1CCN(C(=O)C2CCN(c3ccnc4ccnn34)CC2)CC1 ?
NIH3T3 tox: inactive; HEK cytotox: inconclusive

Results for COc1ccc(-c2cc3c(cn2)CN(C(C)=O)CCN3)cc1 ?
FLuc SDR -ATP: inactive; FLuc SDR ATP: inactive; FLuc inh-2: 12.8µM

How did CCOc1ccc(-c2cn3nc(CC(C)C)sc3n2)cc1 do in these assays?
FLuc SDR -ATP: inactive; FLuc SDR ATP: inactive; FLuc inh-2: 5µM

Results for O=S(=O)(c1cccc(C(F)(F)F)c1)n1c(/C=C/c2ccccc2)nc2ccccc21 ?
FLuc SDR -ATP: 1.57µM; FLuc SDR ATP: inconclusive; FLuc inh-2: 0.556µM

How did O=C1Nc2ccc(C(=O)c3ccco3)cc2/C1=C/c1cc(Cl)c(O)c(Cl)c1 do in these assays?
FLuc SDR -ATP: inactive; FLuc SDR ATP: inactive; FLuc inh-2: 11.1µM

Results for CSc1ccc(/C=C/c2nc3ccccc3n2S(=O)(=O)c2ccc(Br)cc2)cc1 ?
FLuc SDR -ATP: 7.85µM; FLuc SDR ATP: inconclusive; FLuc inh-2: 0.7µM

Results for Cc1ccc(CN(C)C(=O)c2ccccc2OC2CCN(Cc3ccccn3)CC2)o1 ?
NIH3T3 tox: inactive; FLuc inh-1: inactive; HEK cytotox: inactive; NPR1 antag: inactive

What do the screens show for `O=C(Nc1ccc2c(c1)OCCO2)N1CCC2(CC1)CC(N1CCCC1)CCO2` (centres undefined)?
NIH3T3 tox: inactive; FLuc inh-1: 6.3µM; HEK cytotox: inactive; NPR1 antag: inactive; FLuc SDR -ATP: inactive; FLuc SDR ATP: inconclusive; FLuc inh-2: inconclusive

Results for COc1ccc(OC)c(-c2nc3ccc(OC)cc3s2)c1 ?
FLuc SDR -ATP: inactive; FLuc SDR ATP: inactive; FLuc inh-2: inconclusive

How did COc1ccc(NC(=O)Nc2ccc(C)n(CC(=O)N3CCCCCC3)c2=O)cc1 do in these assays?
NIH3T3 tox: inactive; FLuc inh-1: 8.9µM; HEK cytotox: inactive; NPR1 antag: inactive; FLuc SDR -ATP: inconclusive; FLuc SDR ATP: inconclusive; FLuc inh-2: 9.9µM

Results for O=C1NCC2(CCN(Cc3ccccc3)CC2)Oc2ccccc21 ?
NIH3T3 tox: inactive; HEK cytotox: inactive

What do the screens show for `N#Cc1ccc(C(=O)N2CCCC(CO)CCNC(=O)CC2)cc1` (centres undefined)?
NIH3T3 tox: inactive; FLuc inh-1: inactive; HEK cytotox: inactive; NPR1 antag: inactive

Results for O=C(c1ccc(F)cc1)N1CCn2c(nnc2C2CC2)C1 ?
NIH3T3 tox: inactive; FLuc inh-1: inactive; HEK cytotox: inactive; NPR1 antag: inactive; FLuc SDR -ATP: inactive; FLuc SDR ATP: inactive; FLuc inh-2: inactive

How did CCN1CCN(CCCNC(=O)CC2CCN(c3ccnc(NC)n3)CC2)CC1 do in these assays?
NIH3T3 tox: inactive; FLuc inh-1: inactive; HEK cytotox: inactive; NPR1 antag: inactive
